# From PubChem BioAssay
# Most compounds without a hit are left out; they make up all but 3.9% or so of the library.
# AHR activator – AHR activators, primary screen, cell-based, luminescence, luciferase reporter, human; 2.5% of 320,000 active; AID 2796, 2010; activation, % at 5 µM; AHR-responsive luciferase reporter cells; in the data active = activation above about 47%;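 note: 0% = vehicle wells and 100% = reference agonist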
# Target sequence (P35869 whole entry, looked up): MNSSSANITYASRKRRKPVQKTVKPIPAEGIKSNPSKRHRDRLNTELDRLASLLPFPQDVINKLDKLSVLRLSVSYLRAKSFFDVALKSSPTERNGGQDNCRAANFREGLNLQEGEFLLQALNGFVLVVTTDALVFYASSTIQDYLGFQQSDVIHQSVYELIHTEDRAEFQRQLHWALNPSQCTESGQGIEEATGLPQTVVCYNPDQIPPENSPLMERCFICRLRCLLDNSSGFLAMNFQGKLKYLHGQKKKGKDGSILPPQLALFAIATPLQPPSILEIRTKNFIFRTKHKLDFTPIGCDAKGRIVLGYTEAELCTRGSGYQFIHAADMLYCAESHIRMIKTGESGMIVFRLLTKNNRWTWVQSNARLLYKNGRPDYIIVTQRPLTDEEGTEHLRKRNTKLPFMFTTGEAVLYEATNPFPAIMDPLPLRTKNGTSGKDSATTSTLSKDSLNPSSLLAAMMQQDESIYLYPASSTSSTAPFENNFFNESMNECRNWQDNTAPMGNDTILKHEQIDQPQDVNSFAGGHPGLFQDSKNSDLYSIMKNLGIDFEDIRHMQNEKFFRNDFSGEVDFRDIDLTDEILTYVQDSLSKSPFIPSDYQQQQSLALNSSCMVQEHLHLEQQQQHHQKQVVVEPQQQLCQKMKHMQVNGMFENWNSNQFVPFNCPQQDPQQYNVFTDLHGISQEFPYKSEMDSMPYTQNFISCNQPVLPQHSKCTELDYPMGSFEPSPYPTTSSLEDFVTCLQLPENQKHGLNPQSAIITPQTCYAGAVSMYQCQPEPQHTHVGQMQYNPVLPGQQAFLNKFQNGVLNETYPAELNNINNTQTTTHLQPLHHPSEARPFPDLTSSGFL
# HIF activator – HIF pathway transcriptional activators, primary screen, cell-based, U2OS HRE-luciferase, luminescence. activation, % at 7.5 µM (by protocol). U2OS HRE-luciferase reporter; normalized: DMSO 0%, desferrioxamine 100%. 0.32% of 300,000 active. AID 1910, 2009;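 active = mean activation of at least 10% of the iron chelator positive control signal, with at least half of replicates also reaching 10%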
# sPLA2-III inh – human group III sPLA2 inhibitors, primary screen, biochemical, QFRET, BODIPY PC-A2 liposome substrate. Group 3 secretory phospholipase A2 (Homo sapiens), Q9NZ20. QFRET BODIPY PC-A2 liposome hydrolysis, fluorescence. inhibition, % at 12.2 µM. 0.56% of 370,000 active. AID 743126, 2013;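 active = inhibition above mean plus 3 SD of compounds lying within the high and low control bounds, cut at about 19% in these data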;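 note: 0% = median of test compound wells and 100% = no enzyme DMSO wells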
# PLC-beta3 inh – human PLC-beta3 inhibitors, primary screen, biochemical, fluorescence | Purified PLC-beta3, fluorogenic substrate | inhibition, % at 12.2 µM | 0.18% of 370,000 active | AID 720704, 2013; in the data active = inhibition above about 11%;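 note: 0% = median of compound wells on plate and 100% = full blocker control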
# Yeast superoxide – reduction of superoxide in aged yeast, primary screen, HTS. 0.18% of 330,000 active. superoxide response (% of plate mean), % at 10 µM. AID 2690, 2010. S. cerevisiae aged cells, superoxide DHE fluorescence; stronger effect = lower value;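 active = superoxide response under a set limit, about three screen SD below normal, cut at about 65% in these data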;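 note: yeast aged for seven days with compound at 30 °C before DHE staining; 100% = average MFI of all compound-treated wells on the plate with controls excluded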
# PLC-gamma1 inh – PLC-gamma1 enzyme inhibitors, primary screen, biochemical, fluorescence, purified enzyme. 0.84% of 370,000 active. fluorogenic substrate. inhibition, % at 12.2 µM. 1-phosphatidylinositol 4,5-bisphosphate phosphodiesterase gamma-1 (Homo sapiens), P19174; in the data active = inhibition above about 9.5%
# hGIII sPLA2 conf – human group III sPLA2 inhibitors, confirmation, biochemical, QFRET, triplicate | shares compounds with sPLA2-III inh | recombinant hGIII-sPLA2, BODIPY PC-A2 QFRET fluorescence | inhibition, % at 12.2 µM | 34% of 2,000 active | AID 743280, 2014;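 active = mean inhibition across triplicates above the hit cutoff set in the earlier primary screen, cut at about 19% in these data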;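 note: 0% = enzyme with DMSO and 100% = DMSO wells lacking enzyme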
# BODIPY interf – 535nm fluorescence optical interference, confirmation, artefact control for HGIII-sPLA2 inhibitor project, biochemical, QFRET | shares compounds with sPLA2-III inh | 8.5% of 2,000 active | BODIPY FL product fluorescence interference | inhibition, % at 12.2 µM;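 active = average inhibition above the solvent-only control mean plus 3 SD, cut at about 6% in these data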;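 note: 0% = DMSO with substrate plus product and 100% = DMSO with substrate alone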
# BODIPY interf DR – 535nm fluorescence optical interference, dose response, artefact control for HGIII-sPLA2 inhibitor project, biochemical, QFRET; shares compounds with sPLA2-III inh; BODIPY FL product fluorescence interference, cell-free; IC50, µM; 240 tested, under 10 active;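 active = IC50 at or below 10 µM; inactive = IC50 above 10 µM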
# * = called active by the depositor; . = no result shown.
SMILES,AHR activator,HIF activator,sPLA2-III inh,PLC-beta3 inh,Yeast superoxide,PLC-gamma1 inh,hGIII sPLA2 conf,BODIPY interf,others
CCOC(=O)N1CCN(CCC(=O)Nc2ccc(OC)cc2)CC1,1,0,-2,-1,93,-1,.,.,
CCNC(=S)NNC(=O)c1csc(C)c1,3,0,8,8,93,-1,.,.,
N#CCCn1cc(C(=O)Nc2ccc(C(=O)O)cc2)c(-c2cc3ccccc3o2)n1,3,0,-3,-3,100,3,.,.,
CC1CCc2nc3sc4c(c3c(N)c2C1)CCCC4 (stereo not given),5,5,20*,-18,106,-13,11,-5,
COc1cccc(C(=O)Nc2ccc(C)cc2)c1,10,2,7,2,88,6,.,.,
CCc1c(C)c(C#N)c2nc3ccccc3n2c1NCc1ccccn1,10,0,5,-83,88,-75,.,.,
C[C@H]1[C@@H](NC(=O)c2cccc(N(C)C)c2)CC[C@@]23CCCN2C(=O)CCC[C@@H]13,.,.,-2,-103,.,-81,.,.,
OC(CCN1CCC2CCC(C2)C1)c1ccc(Br)cc1 (stereo not given),.,.,20*,2,.,-2,5,-17,
COC(=O)c1ccc(CCc2cc(O)c(Br)cc2O)cc1,.,.,30*,-15,.,-6,9,2,
Cc1cc(-c2n[nH]c(=S)n2N=Cc2c3ccccc3cc3ccccc23)n[nH]1,.,.,11,-64,.,-44,.,.,
Cn1c(=O)c2[nH]c(=S)n(Cc3ccccc3)c2n(C)c1=O,.,.,23*,-1,.,-2,8,1,
Cc1cccc(NC(=O)C2CCN(c3nnc(-n4cccc4)s3)CC2)c1C,.,.,-1,5,.,-7,.,.,
COc1ccc(NC(=O)CSc2ccc(-c3ccccn3)nn2)cc1OC,7,0,19*,-3,120,1,-1,-27,
CC(C)OC(=O)c1ccc(NC(=O)C2C3CC4OC(=O)C2C4C3)cc1 (stereo not given),23,.,3,1,108,-4,.,.,
C=CCNC(=O)Nc1ccc2c(c1)[C@@]1(CC(=O)N(CC(C)C)C1c1ccccc1)C(=O)N2C (stereo not given in full),.,.,1,3,.,-1,.,.,
O=S(=O)(Cc1ccc(Cl)cc1)N1CCCC1,-6,0,21*,3,98,-1,5,-8,
O=C(Nc1nc(Cc2ccccc2)c(-c2ccccc2)n1Cc1ccccc1)c1ccccc1,.,.,20*,-20,.,-14,2,-5,
C/C(=N\NC(=O)c1ccccc1Cl)c1ccccn1,5,0,2,2,101,1,.,.,
Cn1c(NC(=S)Nc2ccccc2)nc2ccccc21,60*,2,39*,-5,122,-4,35*,6.3*,
COC(=O)C[C@H]1CC[C@@H]2[C@@H](COc3ccc(NC(=O)Nc4cccc(C)c4)cc3C(=O)N2C)O1,.,.,-10,3,.,0,.,.,
CCN(CC)CCn1c(-c2ccccc2)nc(=S)c2c1CC(C)(C)OC2,9,0,21*,5,85,7,0,-1,
Cn1c(=O)oc2cc(S(=O)(=O)N3CCN(C(=O)C4CCCO4)CC3)ccc21 (stereo not given),.,.,2,1,.,-3,.,.,
O=C(N/N=C/c1ccc[nH]1)c1c[nH]c2ccccc12,.,4,5,-11,.,-2,.,.,
Cc1ccc2c(c1)N(C(=O)c1ccco1)C(C)(C)c1ssc(=S)c1-2,0,0,18,0,91,-3,.,.,
CC1(C)CC(=O)C(=Cc2cn(-c3ccccc3)nc2-c2ccc(Cl)cc2)C(=O)C1,1,1,1,-1,101,-2,.,.,
SMILES,AHR activator,HIF activator,sPLA2-III inh,PLC-beta3 inh,Yeast superoxide,PLC-gamma1 inh,hGIII sPLA2 conf,BODIPY interf,others
S=c1[nH]c2ccccc2n2c(=S)[nH]nc12,12,1,21*,-33,104,-23,26*,-5,
CCOC(=O)c1c(C)[nH]c(C(=O)OCC(=O)NCc2ccco2)c1C,.,.,-8,-4,.,0,.,.,
CCOC1(C)OCC(=O)[C@]2(CCC3C4CCC5=CC(=O)C=CC5(C)C4C(=O)CC32C)O1 (stereo not given in full),-2,.,19*,-1,103,-2,0,-15,
COc1ccc(NC(=O)CSc2nnnn2-c2ccccc2OC)c(OC)c1,2,0,-5,2,106,1,.,.,
COc1cc(OC)cc(-c2csc(N3CCC(C(N)=O)CC3)n2)c1,.,.,0,1,.,1,.,.,
O=C(OCCCN1CCC2(CCCCC2)C1=O)c1ccccc1,.,.,9,-2,.,0,.,.,
C/C(=N\NC(=O)COc1cccc(C)c1)c1ccc2ccccc2c1O,.,.,22*,-27,93,-21,39*,6.0*,
COc1cc2cc(NC(C)=O)cc(NCc3ccccc3)c2cc1OC,.,-1,21*,-65,111,-55,19,-2,
Oc1ccc(/C=N/N(Cc2ccccc2)c2ccccc2)c(O)c1O,.,0,20*,-9,.,0,30*,7.4*,
CC12C(=O)N(c3nccs3)C(=O)C1(C)C1CCC2O1 (stereo not given),.,.,13,6,.,8,.,.,
Cc1cc2c(cc1C)N(C(=O)CSc1nncn1C)C(C)(C)c1ssc(=S)c1-2,1,-1,34*,-2,91,2,12,-23,
Cc1cc(C)nc(Nc2ccccc2Br)n1,4,0,3,2,98,-3,.,.,
CCOC(=O)C1(C)CCN1C(=O)Cc1ccc(OC)cc1 (stereo not given),.,.,25*,0,.,0,7,-4,
CCCn1c(=O)c(C(=O)NNC(=O)c2ccccc2Cl)c(O)c2ccccc21,4,0,21*,-12,91,-5,20*,1,
